Values without a mark were called inactive. For some of these results: Entries with a potency or affinity are not part of this list. Activity calls are given as the source filed them. Unless noted, how the calls were made is not given here.
What was measured:
[1] = antimalarial activity against Dd2 strain (AID 2302;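 active means growth inhibition above 50% at the single 2 µM test dose, taken to imply half-maximal potency below 2 µM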;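 further: 0% = DMSO untreated growth and 100% = chloroquine plus artemisinin killed control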); conditions: P. falciparum Dd2 in RBCs, LDH growth readout, 72 h; at 2 µM; stronger effect = higher value
[2] = human hepatoma cell viability loss – ATP luminescence, cytotoxicity control for P. falciparum antimalarial project, primary screen (AID 2303;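 active means inhibition above 50%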;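 further: 0% = DMSO wells and 100% = digitonin-killed cells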); conditions: HepG2 viability, 24-48 h, at 10 µM, stronger effect = higher value
[3] = target: L-lactate dehydrogenase (Plasmodium falciparum (isolate CDC / Honduras)) (UniProt Q27743); assay: PfLDH activity inhibition – cell lysate, 3D7 strain, counter-screen for P. falciparum growth inhibition project (AID 2304);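 further: 0% = vehicle and 100% = reference inhibitor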; conditions: P. falciparum 3D7 crude extract, LDH APAD/NBT absorbance; at 2 µM; stronger effect = higher value
Sequence of L-lactate dehydrogenase (Plasmodium falciparum (isolate CDC / Honduras)) (Q27743 whole entry, looked up): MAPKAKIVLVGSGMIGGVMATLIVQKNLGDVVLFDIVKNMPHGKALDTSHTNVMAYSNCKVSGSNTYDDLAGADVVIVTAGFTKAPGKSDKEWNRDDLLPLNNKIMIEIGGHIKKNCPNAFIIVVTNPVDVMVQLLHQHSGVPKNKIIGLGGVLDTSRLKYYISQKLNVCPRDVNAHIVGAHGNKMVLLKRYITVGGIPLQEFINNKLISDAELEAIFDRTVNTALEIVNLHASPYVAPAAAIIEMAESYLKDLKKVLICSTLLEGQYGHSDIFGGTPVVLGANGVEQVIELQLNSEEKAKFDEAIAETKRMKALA

[4] = inhibition of 3D7 malaria parasite growth – strain 3D7 (AID 2306);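 further: 0% = DMSO wells and 100% = chloroquine plus artemisinin control wells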; conditions: P. falciparum 3D7 erythrocytic growth, LDH absorbance, 72 h; at 2 µM; stronger effect = higher value
[5] = target: Calcium-dependent protein kinase 1 (Plasmodium falciparum (isolate 3D7)) (UniProt P62344); assay: PfCDPK1 kinase inhibitors, biochemical, TCAMS library (AID 1159585; cut-off not given, nearly all actives have IC50 up to about 0.98 µM;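 further: inhibitors leave more ATP so luminescence rises with inhibition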); conditions: recombinant PfCDPK1, Kinase-Glo ATP depletion luminescence
Sequence of Calcium-dependent protein kinase 1 (Plasmodium falciparum (isolate 3D7)) (P62344 whole entry, looked up): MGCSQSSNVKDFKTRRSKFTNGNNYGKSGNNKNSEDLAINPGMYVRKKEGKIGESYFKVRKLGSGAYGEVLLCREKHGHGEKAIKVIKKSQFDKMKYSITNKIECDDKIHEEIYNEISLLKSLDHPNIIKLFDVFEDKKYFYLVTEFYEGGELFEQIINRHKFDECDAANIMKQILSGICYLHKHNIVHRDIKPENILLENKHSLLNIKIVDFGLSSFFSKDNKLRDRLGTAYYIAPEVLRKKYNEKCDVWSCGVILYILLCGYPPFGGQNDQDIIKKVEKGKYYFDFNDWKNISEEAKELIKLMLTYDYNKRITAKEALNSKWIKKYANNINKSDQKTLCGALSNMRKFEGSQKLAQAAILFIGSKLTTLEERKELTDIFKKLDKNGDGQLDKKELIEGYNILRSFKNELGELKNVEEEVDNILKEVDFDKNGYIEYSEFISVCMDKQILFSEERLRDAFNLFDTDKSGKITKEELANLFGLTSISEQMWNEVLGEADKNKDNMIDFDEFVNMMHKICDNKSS

[6] = target: Plasmodium falciparum protein kinase 6 (PK6, PF3D7_1337100) (UniProt Q8IDW1); assay: PfPK6 kinase inhibitors, biochemical, TCAMS library (AID 1159586); conditions: recombinant PfPK6, Kinase-Glo ATP depletion luminescence
Sequence of Plasmodium falciparum protein kinase 6 (PK6, PF3D7_1337100) (Q8IDW1 1-305): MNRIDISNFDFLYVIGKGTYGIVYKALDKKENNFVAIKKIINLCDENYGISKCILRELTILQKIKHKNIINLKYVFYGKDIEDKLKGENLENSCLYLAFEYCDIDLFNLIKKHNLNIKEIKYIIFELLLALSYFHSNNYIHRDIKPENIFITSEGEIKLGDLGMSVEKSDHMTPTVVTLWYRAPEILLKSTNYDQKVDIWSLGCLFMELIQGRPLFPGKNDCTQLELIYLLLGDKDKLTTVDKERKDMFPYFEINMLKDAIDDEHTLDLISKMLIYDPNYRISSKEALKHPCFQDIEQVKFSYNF

[7] = target: Protein kinase 7 (PK7), Plasmodium falciparum 3D7 (PF3D7_0213400) (UniProt Q7YTF7); assay: inhibition of Plasmodium PK7 catalytic activity – biochemical, TCAMS antimalarial set, Kinase-Glo luminescence (AID 1159587); conditions: recombinant PfPK7, Kinase-Glo ATP depletion luminescence
Sequence of Protein kinase 7 (PK7), Plasmodium falciparum 3D7 (PF3D7_0213400) (Q7YTF7 1-343): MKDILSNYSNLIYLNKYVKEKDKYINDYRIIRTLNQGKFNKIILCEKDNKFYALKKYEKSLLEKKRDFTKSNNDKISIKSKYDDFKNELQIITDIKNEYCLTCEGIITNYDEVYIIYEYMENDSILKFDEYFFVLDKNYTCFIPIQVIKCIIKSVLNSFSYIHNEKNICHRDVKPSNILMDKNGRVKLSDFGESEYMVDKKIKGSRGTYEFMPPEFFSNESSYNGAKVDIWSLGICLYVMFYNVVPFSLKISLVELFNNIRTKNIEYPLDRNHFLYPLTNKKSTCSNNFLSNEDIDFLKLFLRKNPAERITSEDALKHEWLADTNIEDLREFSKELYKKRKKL

[8] = target: Calcium-dependent protein kinase 4 (Plasmodium falciparum (isolate 3D7)) (UniProt Q8IBS5); assay: PfCDPK4 kinase inhibitors, biochemical, TCAMS library (AID 1159588; cut-off not given, nearly all actives have IC50 up to about 0.91 µM); conditions: recombinant PfCDPK4, Kinase-Glo ATP depletion luminescence
Sequence of Calcium-dependent protein kinase 4 (Plasmodium falciparum (isolate 3D7)) (Q8IBS5 whole entry, looked up): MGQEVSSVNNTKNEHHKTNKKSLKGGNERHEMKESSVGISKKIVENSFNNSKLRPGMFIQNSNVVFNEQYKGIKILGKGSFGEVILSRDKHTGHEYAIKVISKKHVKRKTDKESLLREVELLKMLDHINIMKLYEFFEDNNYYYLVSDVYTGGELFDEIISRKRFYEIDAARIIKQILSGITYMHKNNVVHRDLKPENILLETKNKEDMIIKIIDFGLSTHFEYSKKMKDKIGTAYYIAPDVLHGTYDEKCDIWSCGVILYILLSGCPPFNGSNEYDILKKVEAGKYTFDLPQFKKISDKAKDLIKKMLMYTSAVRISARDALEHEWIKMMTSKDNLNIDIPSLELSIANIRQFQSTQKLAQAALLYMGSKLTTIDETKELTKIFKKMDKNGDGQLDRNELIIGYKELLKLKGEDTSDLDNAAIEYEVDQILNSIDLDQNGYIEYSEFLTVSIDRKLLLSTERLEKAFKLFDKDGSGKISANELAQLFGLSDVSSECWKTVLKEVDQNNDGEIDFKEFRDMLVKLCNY

Row | Structure (SMILES) | growth inhibition [1] | inhibition [2] | inhibition [3] [%] | growth inhibition [4] | outcome [5] | outcome [6] | outcome [7] | outcome [8]
1 | FC(F)(F)c1ccc2nc(-c3ccc(-c4ccc(CN5CCN(c6ccncc6)CC5)cc4)cc3)[nH]c2c1 | 99% (active) | 91% (active) | 6 | 101% (active) | inactive | inactive | inactive | inactive
2 | CN1CCN(CC(=O)Nc2ccc(-c3ccc(-c4nc5ccc(C(F)(F)F)cc5[nH]4)s3)cc2)CC1 | 73% (active) | 84% (active) | 5 | 102% (active) | inactive | inactive | inactive | inactive
3 | CCn1c(Sc2ccc([N+](=O)[O-])c(C#N)c2)nnc1-c1cccc(Cl)c1 | 22% | 8% | 2 | 89% (active) | inactive | inactive | inactive | inactive
4 | COc1ccc(CCN2CCC(Nc3nc4ccccc4n3CCc3ccc(OC)cc3)CC2)cc1 | 88% (active) | 34% | -1 | 101% (active) | inactive | inactive | inactive | inactive
5 | N#Cc1ccc(NC2(C(=O)N3CCN(c4cccc(Cl)c4)CC3)CC2)c2ccccc12 | 66% (active) | -5% | 0 | 94% (active) | inactive | inactive | inactive | inactive
6 | CCN(CCCN1CCCCC1)c1cc(C)nc(Nc2cccc3c2CCCC3)n1 | 46% | 60% (active) | -3 | 92% (active) | inactive | inactive | inactive | inactive
7 | CN(C)CCOc1ccc2[nH]c(-c3cccc(OCc4ccccc4)c3)nc2c1C#N | 86% (active) | 48% | -5 | 100% (active) | inactive | inactive | inactive | inactive
8 | CCNc1cc(CCCC(=O)OCC)nc(Nc2ccc(C)cc2)n1 | 63% (active) | 17% | -4 | 101% (active) | inactive | inactive | inactive | inactive
9 | CCc1nc2ccc(C(=O)OC)nc2n1Cc1ccc2oc(-c3ccccc3N)c(Br)c2c1 | 75% (active) | 8% | -2 | 93% (active) | inactive | inactive | inactive | inactive
10 | Oc1ccc2ccccc2c1CNCCC1CCCCC1 | 99% (active) | 16% | 5 | 99% (active) | inactive | inactive | inactive | inactive
11 | CN(C)CC(=O)Nc1ccc(-c2ccc3ccnc(N)c3c2)cc1 | 99% (active) | 69% (active) | 2 | 101% (active) | inactive | inactive | inactive | inactive
12 | COCCNCc1cccc(-c2ccc3nccc(Nc4cc(O)ccc4C)c3c2)c1 | 92% (active) | -1% | 4 | 101% (active) | inactive | inactive | inactive | inactive
13 | O=C(NC1CCCCC1)c1csc(C2CCCN(C(=O)c3ccc(O)c(-c4cccc(C(F)(F)F)c4)c3)C2)n1 (centres undefined) | 85% (active) | 8% | 5 | 96% (active) | inactive | inactive | inactive | inactive
14 | Nc1c2c(nc3ccc(Oc4ccc(Br)cc4Br)cc13)CCCC2 | 47% | 33% | 0 | 99% (active) | inactive | inactive | inactive | inactive
15 | CN1CCN(Cc2cccc(-c3ccc4c(Nc5ccc(F)cc5Cl)ccnc4c3)c2)CC1 | 100% (active) | 20% | -1 | 101% (active) | inactive | inactive | inactive | inactive
16 | Cc1noc(C)c1CN1Cc2ccccc2OC2(CCN(Cc3c[nH]c4cnccc34)CC2)C1 | 12% | 19% | -2 | 89% (active) | inactive | inactive | inactive | inactive
17 | O=C(NCc1ccc(C(=O)NC2CCCCC2)cc1)c1ccc(O)c(-c2ccc(Cl)c(Cl)c2)c1 | -4% | 5% | -6 | 93% (active) | inactive | inactive | inactive | inactive
18 | CN1CCN(c2ccnc3ccc(NC(=O)Nc4c(Cl)cccc4Cl)cc23)CC1 | 12% | 11% | -1 | 96% (active) | inactive | inactive | inactive | inactive
19 | COCCNC(=O)C1CCN(C(c2ccc(Cl)cc2)c2ccc(Cl)cc2)CC1 | 73% (active) | 3% | -3 | 86% (active) | inactive | inactive | inactive | inactive

Row | Structure (SMILES) | growth inhibition [1] | inhibition [2] | inhibition [3] [%] | growth inhibition [4] | outcome [5] | outcome [6] | outcome [7] | outcome [8]
20 | COc1ccccc1C(=O)N1CCN(Cc2cccs2)CC1 | 1% | 87% (active) | -1 | 96% (active) | inactive | inactive | inactive | inactive
21 | COc1ccc2nc3cc(Cl)ccc3c(Nc3ccc(O)c(CN4CC5CCC(CC5)C4)c3)c2c1 | 100% (active) | 17% | 3 | 102% (active) | inactive | inactive | inactive | inactive
22 | COc1cc(N(Cc2ccc(F)cc2)C(=O)c2ccc(-c3ccccc3)cc2)ccc1OCCN1CCCC1 | 4% | 11% | -4 | 93% (active) | inactive | inactive | inactive | inactive
23 | CN1CCC(COc2ccc(CN3CCC(NC(=O)c4cccc(Cl)c4)CC3)cc2)CC1 | 13% | 16% | -2 | 94% (active) | inactive | inactive | inactive | inactive
24 | NC(=O)CCC(NC(=O)CNC(=O)Nc1cccc(C(F)(F)F)c1)C(=O)O (centres undefined) | 93% (active) | 1% | 4 | 97% (active) | inactive | inactive | inactive | inactive
25 | Cc1nc2nc(N)nc(N)c2c(C)c1Cc1cccc(C#N)c1 | 1% | 64% (active) | 1 | 97% (active) | inactive | inactive | inactive | inactive
26 | Cc1cc(N2CCNCC2)c2cc(NC(=O)Nc3ccc(Cl)c(Cl)c3)ccc2n1 | 86% (active) | 23% | -2 | 100% (active) | inactive | inactive | inactive | inactive
27 | O=C(NCCc1ccccc1)N(Cc1ccccc1-c1ccc(CNCCc2ccccc2)cc1)C1CCN(Cc2ccccc2)CC1 | 91% (active) | 99% (active) | 5 | 97% (active) | inactive | inactive | inactive | inactive
28 | Cc1cc(N(C)C)nc(Nc2ccc(NC(=O)CCc3ccccc3)cc2)n1 | 84% (active) | 20% | 1 | 100% (active) | inactive | inactive | inactive | inactive
29 | CCCCc1cc(NCC)nc(Nc2cccc(OC)c2)n1 | 69% (active) | 9% | -4 | 97% (active) | inactive | inactive | inactive | inactive
30 | Cc1[nH]c(C)c(-c2ccc(Oc3ccc(Cl)cc3Cl)cc2)c(=O)c1Br | 94% (active) | 3% | -5 | 98% (active) | inactive | inactive | inactive | inactive
31 | CCC(C)NC(=O)CN1CN(c2ccccc2)C2(CCN(C(=O)c3ccc4ccccc4c3)CC2)C1=O (centres undefined) | 78% (active) | -6% | -2 | 95% (active) | inactive | inactive | inactive | inactive
32 | COc1ccc(S(=O)(=O)NC2CCN(c3cc(C)nc(Nc4cccc(C#N)c4)n3)CC2)cc1 | 55% (active) | 9% | -4 | 88% (active) | inactive | inactive | inactive | inactive
33 | COc1ccc(CC(=O)NC(CCCN2CCC(c3ccccc3)CC2)c2ccc(Cl)c(Cl)c2)cc1OC (centres undefined) | 57% (active) | 28% | -7 | 82% (active) | inactive | inactive | inactive | inactive
34 | Cc1nc(N)nc(N)c1CCCOc1ccccc1Br | 5% | 53% (active) | 5 | 97% (active) | inactive | inactive | inactive | inactive
35 | Cc1cc(N[C@@H](Cc2ccccc2)C(=O)NC2CCCC2)nc(NCc2ccccc2C)n1 | 20% | 2% | 3 | 91% (active) | inactive | inactive | inactive | inactive
36 | O=C(Nc1ccc(OC2CCN(Cc3ccccc3)CC2)c(Cl)c1)c1cccs1 | 95% (active) | 2% | 4 | 96% (active) | inactive | inactive | inactive | inactive
37 | CCCCN(CCCC)CCNC(=O)c1ccc(-c2nc3ccc(Cl)cc3[nH]2)c(OCC)c1 | 80% (active) | 0% | 9 | 101% (active) | inactive | inactive | inactive | inactive
38 | CC(C)(C)c1ccc2nc(-c3ccc(/C=C/C(=O)NCc4ccc(Cl)c(Cl)c4)cc3)[nH]c2c1 | 17% | 41% | 0 | 97% (active) | inactive | inactive | inactive | inactive

From PubChem BioAssay
